Results as given in PubChem BioAssay (EPA / NIEHS).
Records with an inconclusive call do not appear. Calls of active or inactive are those of the source. How the source made its calls, unless noted: active means hit-call score of the fitted dose curve at least 0.9, where 1 is the maximum; inactive means score below 0.9.

Experiments:
[1] = read-out: Interleukin-8 (IL8), CXCL8 (gene 3576); assay: BSK_3C_IL8: BioMAP Diversity Plus: 3C Assay for Interleukin-8 (IL8) Biomarker Activity (AID 2283020); conditions: primary human endothelial cells (HUVEC); actives raise or lower the signal
Method in brief: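 Endothelial primary cells of human umbilical vein origin are dosed with chemical; after 24 h the IL-8 biomarker is measured by ELISA, and concentration–response is fitted in both directions versus DMSO.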

[2] = read-out: Monokine induced gamma interferon (MIG), CXCL9 (gene 4283); assay: BSK_3C_MIG: BioMAP Diversity Plus: 3C Assay for Monokine induced gamma interferon (MIG) Biomarker Activity (AID 2283021); conditions: primary human endothelial cells (HUVEC); actives raise or lower the signal;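 on AC50: MIG protein level measured by immunoassay in the treated endothelial cultures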
Method in brief: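 Endothelial primary cells (human umbilical vein) are dosed with test chemical in the 3C system. MIG levels are measured by ELISA at 24 h and fitted in both directions relative to DMSO.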

[3] = target: human Vitamin D Receptor (VDR), VDR (gene 7421) (UniProt P11473); assay: ATG_VDR_TRANS: Attagene TRANS-FACTORIAL HepG2 Assay for human Vitamin D Receptor (VDR) (AID 2283022; active means hit-call score of the fitted dose curve at least 0.9, where 1 is the maximum)
Sequence of human Vitamin D Receptor (VDR), VDR (gene 7421) (P11473 whole entry, looked up, the tested form may be a part): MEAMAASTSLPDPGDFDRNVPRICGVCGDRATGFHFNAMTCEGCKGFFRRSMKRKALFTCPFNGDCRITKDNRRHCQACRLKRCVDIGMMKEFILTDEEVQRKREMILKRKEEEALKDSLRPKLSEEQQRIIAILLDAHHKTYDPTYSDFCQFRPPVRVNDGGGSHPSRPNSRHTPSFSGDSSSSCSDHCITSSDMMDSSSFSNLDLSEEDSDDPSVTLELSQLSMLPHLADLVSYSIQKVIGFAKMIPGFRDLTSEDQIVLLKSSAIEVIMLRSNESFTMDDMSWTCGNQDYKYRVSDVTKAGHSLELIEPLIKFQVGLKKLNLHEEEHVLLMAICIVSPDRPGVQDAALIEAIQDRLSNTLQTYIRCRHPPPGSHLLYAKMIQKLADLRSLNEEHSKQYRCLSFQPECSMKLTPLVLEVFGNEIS
Method in brief: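 Steps: transfect HepG2 with GAL4-UAS-driven reporter constructs; dose compounds 24 h; isolate RNA, reverse-transcribe, PCR-amplify with 6-FAM-labelled primer extension and HpaI digestion; quantify fragments by capillary electrophoresis relative to DMSO.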

[4] = BSK_3C_SRB: Viability Assessment in the BioMAP Diversity Plus: 3C Assay (AID 2283023); conditions: primary human endothelial cells (HUVEC);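 further: fitted both ways against DMSO so a hit may be signal rise or drop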
Method in brief: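 Absorbance at 560 nm of sulforhodamine B-stained (0.1%) total protein served as a cytotoxicity readout in human umbilical vein endothelial cells, 24 h after chemical treatment. Signal was fitted bidirectionally relative to DMSO.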

[5] = read-out: Matrix Metallopeptidase 1 (MMP1), MMP1 (gene 4312); assay: BSK_BE3C_MMP1: BioMAP Diversity Plus: BE3C Assay for Matrix Metallopeptidase 1 (MMP1) Biomarker Activity (AID 2283024); conditions: primary human bronchial epithelial cells; actives raise or lower the signal
Method in brief: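 MMP1 signal, measured by ELISA after a 24 h chemical exposure of human primary bronchial epithelial cells, is analysed with bidirectional fitting using DMSO as negative control.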

[6] = BSK_3C_Vis: BioMAP Diversity Plus: 3C Assay for Morphology Visualization (AID 2283025); conditions: primary human endothelial cells (HUVEC);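 further: fitted both ways so gain or loss versus DMSO counts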
Method in brief: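 Morphology read by light microscopy serves as a background control for the multiplexed 3C assay in human umbilical vein endothelial cells, taken 24 h after dosing, with DMSO as the negative control and bidirectional curve fitting.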

[7] = BSK_4H_SRB: Viability Assessment in the BioMAP Diversity Plus: 4H Assay (AID 2283027); conditions: primary human endothelial cells (HUVEC);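 further: cells exposed to compound for 24 h before staining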;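 on AC50: curves fitted both ways versus DMSO so AC50 may be loss or gain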
Method in brief: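 Cytotoxicity read-out in primary human endothelial cells: after 24 h compound exposure, cells were TCA-fixed (10%), stained with 0.1% SRB and absorbance taken at 560 nm. Values fitted in both directions relative to DMSO.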

[8] = BSK_BE3C_SRB: Viability Assessment in the BioMAP Diversity Plus: BE3C Assay (AID 2283028); conditions: primary human bronchial epithelial cells;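 on AC50: fitted both ways so AC50 may mark signal gain or loss versus DMSO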
Method in brief: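 Cells (human bronchial epithelial, primary) are treated with chemicals, and after 24 h the parallel cultures are fixed in 10% TCA. These are then stained with 0.1% SRB and read at 560 nm. Gain or loss of signal is fitted relative to DMSO.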

[9] = read-out: Thrombomodulin, THBD (gene 7056); assay: BSK_3C_Thrombomodulin: BioMAP Diversity Plus: 3C Assay for Thrombomodulin Biomarker Activity (AID 2283029); conditions: primary human endothelial cells (HUVEC); actives raise or lower the signal
Method in brief: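 Endothelial cells from umbilical vein are dosed with test chemical and incubated 24 h. Thrombomodulin is then quantified by ELISA, with DMSO serving as negative control and activity baseline.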

[10] = read-out: Urokinase-type plasminogen activator receptor (uPAR), PLAUR (gene 5329); assay: BSK_4H_uPAR: BioMAP Diversity Plus: 4H Assay for Urokinase-type plasminogen activator receptor (uPAR) Biomarker Activity (AID 2283030); conditions: primary human endothelial cells (HUVEC); actives raise or lower the signal
Method in brief: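 Cell-surface uPAR ELISA signal, measured 24 h after dosing human umbilical vein endothelial cells, was analyzed with bidirectional fitting relative to DMSO. Parallel SRB staining of total protein tracked overt cytotoxicity.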

[11] = read-out: Human Leukocyte Antigen - DR isotype (HLADR), HLA-DRA (gene 3122); assay: BSK_BE3C_HLADR: BioMAP Diversity Plus: BE3C Assay for Human Leukocyte Antigen - DR isotype (HLADR) Biomarker Activity (AID 2283032); conditions: primary human bronchial epithelial cells; actives raise or lower the signal
Method in brief: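 Chemicals are dosed onto BE3C bronchial epithelial cultures of human origin and left 24 h. HLA-DR is then measured by ELISA, and the endpoint is fitted in both directions using DMSO as the activity baseline.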

[12] = read-out: Vascular cell adhesion molecule 1 (VCAM1), VCAM1 (gene 7412); assay: BSK_4H_VCAM1: BioMAP Diversity Plus: 4H Assay for Vascular cell adhesion molecule 1 (VCAM1) Biomarker Activity (AID 2283033); conditions: primary human endothelial cells (HUVEC); actives raise or lower the signal
Method in brief: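 Chemicals are added to primary human umbilical vein endothelial cells. After 24 h, VCAM-1 levels are measured by ELISA. Values come from bidirectional fitting referenced to DMSO.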

[13] = read-out: Interferon-gamma inducible Protein 10 (IP10), CXCL10 (gene 3627); assay: BSK_BE3C_IP10: BioMAP Diversity Plus: BE3C Assay for Interferon-gamma inducible Protein 10 (IP10) Biomarker Activity (AID 2283034); conditions: primary human bronchial epithelial cells; actives raise or lower the signal
Method in brief: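 IP-10 quantified by ELISA serves as the endpoint. Cells: primary human bronchial epithelium, read 24 h after compound addition. Activity is derived by bidirectional fitting with DMSO as negative control.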

[14] = read-out: Monokine induced gamma interferon (MIG), CXCL9 (gene 4283); assay: BSK_BE3C_MIG: BioMAP Diversity Plus: BE3C Assay for Monokine induced gamma interferon (MIG) Biomarker Activity (AID 2283035); conditions: primary human bronchial epithelial cells; actives raise or lower the signal
Method in brief: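 ELISA quantified MIG after 24 h exposure of primary bronchial epithelial cultures, analysed in both directions relative to DMSO. Cytotoxicity tracked in parallel cultures by sulforhodamine B staining.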

[15] = read-out: Transforming growth factor beta 1 (TGFb1), TGFB1 (gene 7040); assay: BSK_BE3C_TGFb1: BioMAP Diversity Plus: BE3C Assay for Transforming growth factor beta 1 (TGFb1) Biomarker Activity (AID 2283036); conditions: primary human bronchial epithelial cells; actives raise or lower the signal
Method in brief: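 Bronchial epithelial primary cells are treated with test chemical, then TGF-b1 is quantified by ELISA after 24 hours. Values derive from bidirectional fitting against DMSO, with cytotoxicity checked by SRB staining in parallel cultures.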

[16] = read-out: Plasminogen activator inhibitor-1 (PAI1), SERPINE1 (gene 5054); assay: BSK_BE3C_PAI1: BioMAP Diversity Plus: BE3C Assay for Plasminogen activator inhibitor-1 (PAI1) Biomarker Activity (AID 2283037); conditions: primary human bronchial epithelial cells; actives raise or lower the signal
Method in brief: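 Values derive from bidirectional fitting against DMSO baseline of PAI-1 levels, measured by ELISA in human bronchial epithelial cells 24 h after compound addition.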

[17] = read-out: urokinase plasminogen activator (uPA), PLAU (gene 5328); assay: BSK_BE3C_uPA: BioMAP Diversity Plus: BE3C Assay for urokinase plasminogen activator (uPA) Biomarker Activity (AID 2283038); conditions: primary human bronchial epithelial cells; actives raise or lower the signal
Method in brief: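 Bronchial epithelial cells (human, primary); chemical 24 h; uPA by ELISA; bidirectional fit vs DMSO. SRB (0.1%, after 10% TCA fixation, 560 nm) in parallel cultures for cytotoxicity.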

[18] = read-out: Urokinase-type plasminogen activator receptor (uPAR), PLAUR (gene 5329); assay: BSK_BE3C_uPAR: BioMAP Diversity Plus: BE3C Assay for Urokinase-type plasminogen activator receptor (uPAR) Biomarker Activity (AID 2283039); conditions: primary human bronchial epithelial cells; actives raise or lower the signal
Method in brief: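 Steps: dose human primary bronchial epithelial cells, incubate 24 h, measure uPAR by ELISA, then fit gain- or loss-of-signal response bidirectionally relative to DMSO.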

[19] = read-out: Pselectin, SELP (gene 6403); assay: BSK_4H_Pselectin: BioMAP Diversity Plus: 4H Assay for Pselectin Biomarker Activity (AID 2283026); conditions: primary human endothelial cells (HUVEC); actives raise or lower the signal
Method in brief: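 Endothelial primary cells (human umbilical vein) are dosed, incubated 24 h, and assayed for surface P-selectin by ELISA; responses in either direction are fitted relative to the DMSO negative control.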

[20] = read-out: Vascular endothelial growth factor receptor 2 (Homo sapiens) (UniProt P35968); assay: BSK_4H_VEGFRII: BioMAP Diversity Plus: 4H Assay for Vascular endothelial growth factor receptor 2 (VEGFR2) Biomarker Activity (AID 2283031); conditions: primary human endothelial cells (HUVEC); actives raise or lower the signal
Method in brief: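 ELISA read-out of VEGFRII in primary human umbilical vein endothelium, taken 24 h after chemical treatment. Responses are expressed relative to DMSO, with bidirectional fitting.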

Measured: AC50

COC(=O)c1ccc(O)cc1
not listed: [19] | [20]
inactive: all other assays above

CCCCCCCCCCO
inactive: all assays above

CCCCC(CC)COC(=O)CC(C(=O)OCC(CC)CCCC)S(=O)(=O)O (stereo unspecified)
inactive: [3] | [9]
active: [1] 30.6 µM | [2] 38 µM | [4] 31.2 µM | [5] 10.2 µM | [6] 37.5 µM | [7] 38 µM | [8] 6.46 µM | [10] 39 µM | [11] 7.52 µM | [12] 34.5 µM | [13] 7.16 µM | [14] 8.91 µM | [15] 6.71 µM | [16] 11.5 µM | [17] 11.1 µM | [18] 11.9 µM

Cc1c(C(=O)O)c(O)cc2c1C(=O)c1c(O)c([C@@H]3O[C@H](CO)[C@@H](O)[C@H](O)[C@H]3O)c(O)c(O)c1C2=O
inactive: all assays above

CN1CCCC1=O
not listed: [5]
inactive: all other assays above

Cc1cc(NC(=O)C(=O)O)cc(C)c1Oc1ccc(O)c2c1CCC2
inactive: all assays above

CC1(C)NC(=O)NC1=O
not listed: [5]
inactive: all other assays above

Cc1ccc(Cl)cc1
not listed: [20]
inactive: all other assays above

CCCCCCOCCO
not listed: [19]
inactive: all other assays above

Cc1oc(-c2ccccc2)nc1CCOc1cccc2c1ccn2CCC(=O)O
active: [11] 20.7 µM | [13] 26 µM
not listed: [20]
inactive: all other assays above

COc1cc(S(=O)(=O)O)c(C)cc1N=Nc1c(O)ccc2cc(S(=O)(=O)O)ccc12
not listed: [5]
inactive: all other assays above

O=C(N[C@@H](Cc1ccccc1)[C@@H](O)C(=O)N1C[C@@H](O)[C@@H](O)C1)c1cc2cc(Cl)ccc2[nH]1
not listed: [19]
inactive: all other assays above

C1CCC(SSC2CCCCC2)CC1
active: [12] 20 µM
not listed: [20]
inactive: all other assays above

O=c1[nH]cc(F)c(=O)[nH]1
active: [4] 20.4 µM
not listed: [10] | [19]
inactive: all other assays above
